# In all, about 310,000 compounds went through this assay and about 14,000 (4.5%) showed an effect of 50% or more. The effect is printed as a negative number. Shown is part of a subset that was picked to be rich in strong results. Where a SMILES comes first, the peptide text is derived from it.
# Target: human ether-à-go-go-related gene (hERG) potassium channel (human, UniProt Q12809)
# Assay: primary screen, population patch clamp on CHO cells stably expressing hERG; higher = less effect of the substance
# 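Note: peak tail current of the secondary pulse compared with the same well before compound.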
# Sequence of human ether-à-go-go-related gene (hERG) potassium channel (Q12809 whole entry, looked up): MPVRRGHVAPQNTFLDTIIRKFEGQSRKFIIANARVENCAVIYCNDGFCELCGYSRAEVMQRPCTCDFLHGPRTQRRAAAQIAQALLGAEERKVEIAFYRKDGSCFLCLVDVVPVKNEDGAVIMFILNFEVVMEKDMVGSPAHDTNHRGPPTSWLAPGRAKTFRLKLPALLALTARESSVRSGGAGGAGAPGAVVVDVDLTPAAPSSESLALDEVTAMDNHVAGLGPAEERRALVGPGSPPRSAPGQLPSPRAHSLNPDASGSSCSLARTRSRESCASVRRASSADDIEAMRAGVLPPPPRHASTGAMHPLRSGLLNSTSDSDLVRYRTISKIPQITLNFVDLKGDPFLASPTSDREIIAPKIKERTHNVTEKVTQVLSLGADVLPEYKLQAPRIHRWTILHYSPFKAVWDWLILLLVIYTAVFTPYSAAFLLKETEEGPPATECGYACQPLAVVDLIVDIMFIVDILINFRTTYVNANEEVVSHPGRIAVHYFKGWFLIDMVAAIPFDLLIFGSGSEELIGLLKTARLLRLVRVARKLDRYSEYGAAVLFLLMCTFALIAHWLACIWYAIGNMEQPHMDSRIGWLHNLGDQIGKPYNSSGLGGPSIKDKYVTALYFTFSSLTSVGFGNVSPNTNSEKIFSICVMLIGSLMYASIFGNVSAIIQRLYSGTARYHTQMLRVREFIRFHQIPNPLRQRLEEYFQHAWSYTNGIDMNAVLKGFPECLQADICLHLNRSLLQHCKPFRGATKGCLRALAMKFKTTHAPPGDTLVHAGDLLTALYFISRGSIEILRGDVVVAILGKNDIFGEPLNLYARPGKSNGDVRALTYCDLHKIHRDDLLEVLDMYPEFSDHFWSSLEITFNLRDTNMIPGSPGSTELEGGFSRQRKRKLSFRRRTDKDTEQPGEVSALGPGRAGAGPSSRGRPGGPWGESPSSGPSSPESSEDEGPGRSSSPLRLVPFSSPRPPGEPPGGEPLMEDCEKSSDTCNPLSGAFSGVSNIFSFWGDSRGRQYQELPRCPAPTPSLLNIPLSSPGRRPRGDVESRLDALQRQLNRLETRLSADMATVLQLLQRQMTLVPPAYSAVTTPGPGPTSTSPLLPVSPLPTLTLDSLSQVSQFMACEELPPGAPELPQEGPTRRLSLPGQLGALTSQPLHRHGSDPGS
row,SMILES,"hERG current change (%, negative = inhibition) at 10uM [%]"
1,Cc1cccc(NC(=O)CS(=O)(=O)Cc2ccccc2)n1,2.58
2,COC(=O)c1ccccc1NC(=O)Nc1ccc(Cl)cn1,-3.82
3,O=C(c1cc(N2C(=O)C3C4CCC(C4)C3C2=O)ccc1Cl)N1CCCCCC1 (centres unmarked),3.82
4,COc1cc(S(=O)(=O)N(Cc2ccccc2)Cc2ccccn2)ccc1-n1cnnn1,2.81
5,CCOc1ccc(C(Nc2ccc(C)cc2)P2(=O)OCC(C)(C)CO2)cc1 (centres unmarked),4.67
6,O=C(COC(=O)c1cc([N+](=O)[O-])ccc1N1CCOCC1)NC1CCCCC1,-30.7
7,CCCOc1ccc(Cn2c(C)nc([N+](=O)[O-])c2SCC(O)COC)cc1[N+](=O)[O-] (centres unmarked),-66
8,COc1ccc(-c2cc(C(F)(F)F)n3nc(C(=O)NCCCn4ccnc4)cc3n2)cc1,-41
9,COC(=O)c1ccc(N2CCN(CCNC(=O)Nc3ccc(OC)cc3)CC2)cc1,-0.192
10,Cc1cc(N/N=C/c2ccc(F)cc2)nc(NCc2ccccc2)n1,-64.2
11,Cc1cc(C)cc(NC(=O)COC(=O)CN=C2NS(=O)(=O)c3ccccc32)c1,15.6
12,O=C(NCCc1ccc(C(F)(F)F)cc1)C1CCC(=O)N(CCCc2ccccc2)C1 (centres unmarked),-50.2
13,Cc1ccc(N(C)S(=O)(=O)c2cccc(C(=O)NCC(c3ccco3)N3CCCC3)c2)cc1 (centres unmarked),-62.5
14,Cc1ccc(NC2=C(Cl)C(=O)OC2OC(=O)c2ccc(C)cc2)cc1 (centres unmarked),-51.7
15,Fc1ccc(C(c2nnnn2Cc2cccs2)N2CCN(c3ccccc3)CC2)cc1 (centres unmarked),-21.3
16,Cc1n[nH]c(C)c1S(=O)(=O)N1CCC(C(=O)N2CCn3c2nc2ccccc23)CC1,-3.79
17,CCOC(=O)N1CCN(Cc2nc(N)nc(Nc3ccc(OCC)cc3)n2)CC1,-67.6
18,COc1cc2c(cc1OC)CN(CC(=O)Nc1ccc(C)cc1)CC2,-16.4
19,CN(CCCC(=O)NC1CC(C)(C)NC(C)(C)C1)S(=O)(=O)c1ccc([N+](=O)[O-])cc1,12.5
20,CC(=O)NC(Cc1ccccc1)C(=O)NC(Cc1ccccc1)C(=O)O (stereo not drawn) (Ac-Phe-Phe-OH; configuration not given here),10.4
21,CN(Cc1cccc(-n2cccn2)c1)Cc1cn(C)nc1-c1ccccc1F,15.9
22,O=C(NNS(=O)(=O)c1cccc(Cl)c1)c1cc(-c2ccc(F)cc2)nc2ccccc12,11.6

row,SMILES,"hERG current change (%, negative = inhibition) at 10uM [%]"
1,O=C(NC1CCCc2ccccc21)C1CCN(S(=O)(=O)N2CCCCCC2)CC1 (centres unmarked),-12.8
2,COc1ccc(C(CC(=O)O)c2ccc3c(c2)OCO3)cc1 (centres unmarked),14.7
3,COc1ccc(Cn2nnnc2C(c2ccc3ncccc3c2)N2CCN(C3CCCCC3)CC2)cc1 (centres unmarked),-82.8
4,O=C(CN1CCCC1)Nc1ccccc1C(=O)c1ccccc1,-2.59
5,O=C(c1ccc2c(c1)N(Cc1ccc(F)cc1)CCS2)N1CCC2(CC1)OCCO2,-57.1
6,CCOC(=O)C1CCCN(C(=O)Cn2cccc2C(=O)c2ccccc2)C1 (centres unmarked),-11.5
7,O=C(c1cccc(C(F)(F)F)c1)C1CCCN(Cc2cccc(OCCO)c2)C1 (centres unmarked),-47.4
8,CC(C)C[C@@H](N)c1nnc(SCC(=O)c2ccc(Cl)cc2)o1.Cl,-37.1
9,Cl.c1ccc(CNc2nc3ccccc3n2CCN2CCOCC2)nc1,-15.5
10,COc1ccc(Oc2nnc(-c3ccc(C)cc3)c3ccccc23)cc1,5.64
11,CCCC(=O)c1ccc(N2CCN(C(=O)c3ccc(Br)cc3)CC2)c(F)c1,2.35
12,O=C(NCCN1CCOCC1)c1cccc(S(=O)(=O)N2CCCC2)c1,6.43
13,O=C(c1ccco1)N1CCN(C(c2ccccc2F)c2nnnn2Cc2cccs2)CC1 (centres unmarked),-51
14,CCOc1ccccc1N1CCN(C(=O)CNC(=O)c2sc3ccccc3c2Cl)CC1,17.4
15,O=C(CSc1nnc(CNc2ccc(F)cc2)o1)N1c2ccccc2Sc2ccccc21,11
16,Cc1cc(C)cc(N=C2NC(=O)/C(=C/c3cccs3)S2)c1,14.7
17,CC(C)Sc1nnc(-c2c[nH]c3ccccc23)n1C,1.3
18,O=C(NCCCn1ccnc1)c1nn2c(C(F)(F)F)cc(-c3ccccc3)nc2c1Cl,-29.6
19,O=C(c1ccc([N+](=O)[O-])cc1)N1CCCC1,4.5
20,CCN(CC)c1ccc(NC(=O)CSc2nnc3nc(C)cc(C)n23)cc1,-0.579
21,CCOc1ccc(Cl)cc1CNCCCSc1ncccn1,-37.3
22,Cc1cc(C)n(-c2ccc(C(=O)N3CCN(c4ccccn4)CC3)cc2)n1,-32.5

# Reference: article PMC4336329 (PLoS ONE, 2015)
